# The full data set covers some 8,800 targets. This sample favours those with a hit. About 0.5% of all pairs of compound and target were hits. Unmarked numbers belong to inactive results.
# Tests used:
# Assay in all cases: log2 fold change, soluble protein after heating vs DMSO (PISA); higher = thermal stabilisation; K562 lysate, 10 uM; active = over 0.2 and 3.5 SD of the protein, either way, in both replicates (recomputed)
# nilotinib = compound: Cc1cn(-c2cc(NC(=O)c3ccc(C)c(Nc4nccc(-c5cccnc5)n4)c3)cc(C(F)(F)F)c2)cn1 [nilotinib]
# In short: (§1)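 The values are log-two fold changes in thermal stability compared with solvent controls and come from duplicates. They were obtained by TMTpro 16plex LC-MS/MS, with channel sums equalised, on the supernatant after 21,000xg for 90 min. That supernatant came from crude K562 extract at 1 mg/mL protein treated with 10 μM compound for 30 min, heated for 3 min across 48°C-58°C, pooled and brought to 0.5% NP-40 at 4°C.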
# [1] = compound: Cc1nc(Nc2n[nH]c3c2CN(C(=O)N[C@H](CN(C)C)c2ccccc2)C3(C)C)c2sccc2n1
# In short: as §1
# dasatinib = compound: Cc1nc(Nc2ncc(C(=O)Nc3c(C)cccc3Cl)s2)cc(N2CCN(CCO)CC2)n1 [dasatinib]
# In short: as §1
# [2] = compound: Cc1ncc(-c2ccnc(Nc3ccc(S(C)(=O)=O)cc3)n2)n1C(C)C
# In short: as §1
# [3] = compound: Cn1cc(-c2ccc3c(c2)CCN3C(=O)Cc2cccc(C(F)(F)F)c2)c2c(N)ncnc21
# In short: as §1
# quisinostat = compound: Cn1cc(CNCC2CCN(c3ncc(C(=O)NO)cn3)CC2)c2ccccc21 [quisinostat]
# In short: as §1
# tipifarnib = compound: Cn1cncc1[C@@](N)(c1ccc(Cl)cc1)c1ccc2c(c1)c(-c1cccc(Cl)c1)cc(=O)n2C [tipifarnib]
# In short: as §1
# [4] = compound: NC(=O)Nc1cc(-c2cccc(F)c2)sc1C(=O)N[C@H]1CCCNC1
# In short: as §1
# [5] = compound: NC(=O)c1cnc(N[C@@H]2CCCC[C@@H]2N)nc1Nc1cccc(-n2nccn2)c1
# In short: as §1
# [6] = compound: NC1(c2ccc(-c3nc4ccn5c(=O)[nH]nc5c4cc3-c3ccccc3)cc2)CCC1
# In short: as §1
# Chain of UniProt P27361 (P27361 whole entry, looked up): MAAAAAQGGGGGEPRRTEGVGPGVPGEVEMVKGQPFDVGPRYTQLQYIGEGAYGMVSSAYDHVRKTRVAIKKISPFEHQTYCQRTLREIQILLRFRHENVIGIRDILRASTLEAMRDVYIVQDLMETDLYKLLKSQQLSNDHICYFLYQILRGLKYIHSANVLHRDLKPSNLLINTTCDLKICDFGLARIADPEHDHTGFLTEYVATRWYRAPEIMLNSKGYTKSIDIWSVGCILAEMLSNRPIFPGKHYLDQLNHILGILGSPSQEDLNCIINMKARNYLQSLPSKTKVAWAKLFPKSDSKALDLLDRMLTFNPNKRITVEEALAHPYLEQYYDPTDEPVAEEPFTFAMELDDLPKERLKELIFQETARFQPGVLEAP
# Chain of UniProt Q8N5J2 (Q8N5J2 whole entry, looked up): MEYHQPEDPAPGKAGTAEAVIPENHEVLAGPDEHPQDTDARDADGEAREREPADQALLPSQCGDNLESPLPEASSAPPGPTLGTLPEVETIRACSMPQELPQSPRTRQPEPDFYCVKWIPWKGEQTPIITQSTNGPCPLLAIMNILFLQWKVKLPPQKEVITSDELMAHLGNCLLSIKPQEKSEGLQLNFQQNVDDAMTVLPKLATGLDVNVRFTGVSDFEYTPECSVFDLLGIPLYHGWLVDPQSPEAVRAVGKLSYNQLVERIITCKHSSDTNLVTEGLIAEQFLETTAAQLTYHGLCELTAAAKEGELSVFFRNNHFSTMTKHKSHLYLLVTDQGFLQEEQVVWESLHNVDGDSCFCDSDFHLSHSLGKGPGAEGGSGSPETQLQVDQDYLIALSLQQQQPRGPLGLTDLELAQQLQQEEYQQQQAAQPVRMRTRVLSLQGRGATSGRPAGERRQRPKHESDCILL
# Chain of UniProt Q14739 (Q14739 whole entry, looked up): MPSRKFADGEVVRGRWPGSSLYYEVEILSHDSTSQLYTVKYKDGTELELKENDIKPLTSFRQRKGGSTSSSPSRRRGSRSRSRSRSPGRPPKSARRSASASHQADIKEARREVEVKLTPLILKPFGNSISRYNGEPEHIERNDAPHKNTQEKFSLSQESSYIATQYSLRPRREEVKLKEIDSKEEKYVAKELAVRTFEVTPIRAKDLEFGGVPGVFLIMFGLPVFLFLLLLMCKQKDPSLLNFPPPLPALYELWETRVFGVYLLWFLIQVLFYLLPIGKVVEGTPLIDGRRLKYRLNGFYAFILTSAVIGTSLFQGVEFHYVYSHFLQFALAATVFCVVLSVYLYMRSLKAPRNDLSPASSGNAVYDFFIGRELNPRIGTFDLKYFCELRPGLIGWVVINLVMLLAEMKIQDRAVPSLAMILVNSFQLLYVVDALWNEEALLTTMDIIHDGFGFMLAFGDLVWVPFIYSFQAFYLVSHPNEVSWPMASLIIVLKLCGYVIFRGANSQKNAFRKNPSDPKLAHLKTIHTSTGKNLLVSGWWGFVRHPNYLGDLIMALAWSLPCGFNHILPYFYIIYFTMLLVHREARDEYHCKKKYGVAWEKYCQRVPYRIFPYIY
# Chain of UniProt Q99661 (Q99661 whole entry, looked up): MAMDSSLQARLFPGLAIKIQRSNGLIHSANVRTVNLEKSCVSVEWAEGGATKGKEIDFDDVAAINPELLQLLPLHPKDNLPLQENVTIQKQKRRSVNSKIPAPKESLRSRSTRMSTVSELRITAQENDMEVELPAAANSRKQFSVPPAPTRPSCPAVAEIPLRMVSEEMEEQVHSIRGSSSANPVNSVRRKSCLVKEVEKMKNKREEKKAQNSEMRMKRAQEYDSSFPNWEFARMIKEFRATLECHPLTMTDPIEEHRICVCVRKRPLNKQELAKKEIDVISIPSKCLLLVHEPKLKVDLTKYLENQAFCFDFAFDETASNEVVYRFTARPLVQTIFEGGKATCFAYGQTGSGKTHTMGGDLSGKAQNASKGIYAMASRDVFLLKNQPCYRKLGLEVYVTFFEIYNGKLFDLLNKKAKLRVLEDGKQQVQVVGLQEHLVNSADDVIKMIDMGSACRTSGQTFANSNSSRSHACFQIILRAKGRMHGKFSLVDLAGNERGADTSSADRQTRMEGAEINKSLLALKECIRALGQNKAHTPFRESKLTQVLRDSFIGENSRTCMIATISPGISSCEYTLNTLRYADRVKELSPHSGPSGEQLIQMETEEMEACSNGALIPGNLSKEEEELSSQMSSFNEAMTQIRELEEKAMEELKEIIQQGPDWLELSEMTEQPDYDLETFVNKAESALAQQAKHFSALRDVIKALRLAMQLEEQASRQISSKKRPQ
# Chain of UniProt Q2VIQ3 (Q2VIQ3 whole entry, looked up): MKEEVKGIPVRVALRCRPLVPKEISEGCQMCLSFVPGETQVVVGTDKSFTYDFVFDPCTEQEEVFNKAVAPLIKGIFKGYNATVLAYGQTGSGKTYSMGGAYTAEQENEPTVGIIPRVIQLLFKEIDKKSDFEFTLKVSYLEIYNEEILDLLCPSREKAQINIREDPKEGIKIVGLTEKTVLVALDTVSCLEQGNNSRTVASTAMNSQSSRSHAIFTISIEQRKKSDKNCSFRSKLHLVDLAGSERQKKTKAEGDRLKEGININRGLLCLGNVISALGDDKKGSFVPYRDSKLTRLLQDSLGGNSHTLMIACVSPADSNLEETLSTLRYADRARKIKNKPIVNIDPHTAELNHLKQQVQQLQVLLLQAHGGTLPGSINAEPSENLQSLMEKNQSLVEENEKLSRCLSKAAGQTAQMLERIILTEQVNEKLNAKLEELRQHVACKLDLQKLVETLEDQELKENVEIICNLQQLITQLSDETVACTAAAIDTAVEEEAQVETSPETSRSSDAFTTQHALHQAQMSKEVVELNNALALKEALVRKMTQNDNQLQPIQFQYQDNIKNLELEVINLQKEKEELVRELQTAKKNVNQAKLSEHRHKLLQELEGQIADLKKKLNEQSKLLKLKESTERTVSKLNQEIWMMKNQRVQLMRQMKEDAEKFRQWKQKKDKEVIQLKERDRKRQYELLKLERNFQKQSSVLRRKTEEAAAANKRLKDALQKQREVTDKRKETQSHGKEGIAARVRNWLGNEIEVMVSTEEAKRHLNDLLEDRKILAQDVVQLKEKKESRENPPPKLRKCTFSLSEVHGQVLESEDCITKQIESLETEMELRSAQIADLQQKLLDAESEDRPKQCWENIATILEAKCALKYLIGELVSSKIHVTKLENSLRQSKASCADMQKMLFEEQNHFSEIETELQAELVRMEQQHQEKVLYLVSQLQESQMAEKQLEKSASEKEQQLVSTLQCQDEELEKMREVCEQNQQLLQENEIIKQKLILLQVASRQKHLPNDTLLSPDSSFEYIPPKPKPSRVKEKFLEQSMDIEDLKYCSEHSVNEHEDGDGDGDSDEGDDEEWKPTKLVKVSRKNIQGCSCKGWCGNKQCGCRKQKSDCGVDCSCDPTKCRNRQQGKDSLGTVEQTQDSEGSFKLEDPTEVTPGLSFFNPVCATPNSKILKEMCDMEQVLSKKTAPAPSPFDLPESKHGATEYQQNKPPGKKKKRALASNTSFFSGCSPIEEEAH
# Chain of UniProt P27816 (P27816 whole entry, looked up): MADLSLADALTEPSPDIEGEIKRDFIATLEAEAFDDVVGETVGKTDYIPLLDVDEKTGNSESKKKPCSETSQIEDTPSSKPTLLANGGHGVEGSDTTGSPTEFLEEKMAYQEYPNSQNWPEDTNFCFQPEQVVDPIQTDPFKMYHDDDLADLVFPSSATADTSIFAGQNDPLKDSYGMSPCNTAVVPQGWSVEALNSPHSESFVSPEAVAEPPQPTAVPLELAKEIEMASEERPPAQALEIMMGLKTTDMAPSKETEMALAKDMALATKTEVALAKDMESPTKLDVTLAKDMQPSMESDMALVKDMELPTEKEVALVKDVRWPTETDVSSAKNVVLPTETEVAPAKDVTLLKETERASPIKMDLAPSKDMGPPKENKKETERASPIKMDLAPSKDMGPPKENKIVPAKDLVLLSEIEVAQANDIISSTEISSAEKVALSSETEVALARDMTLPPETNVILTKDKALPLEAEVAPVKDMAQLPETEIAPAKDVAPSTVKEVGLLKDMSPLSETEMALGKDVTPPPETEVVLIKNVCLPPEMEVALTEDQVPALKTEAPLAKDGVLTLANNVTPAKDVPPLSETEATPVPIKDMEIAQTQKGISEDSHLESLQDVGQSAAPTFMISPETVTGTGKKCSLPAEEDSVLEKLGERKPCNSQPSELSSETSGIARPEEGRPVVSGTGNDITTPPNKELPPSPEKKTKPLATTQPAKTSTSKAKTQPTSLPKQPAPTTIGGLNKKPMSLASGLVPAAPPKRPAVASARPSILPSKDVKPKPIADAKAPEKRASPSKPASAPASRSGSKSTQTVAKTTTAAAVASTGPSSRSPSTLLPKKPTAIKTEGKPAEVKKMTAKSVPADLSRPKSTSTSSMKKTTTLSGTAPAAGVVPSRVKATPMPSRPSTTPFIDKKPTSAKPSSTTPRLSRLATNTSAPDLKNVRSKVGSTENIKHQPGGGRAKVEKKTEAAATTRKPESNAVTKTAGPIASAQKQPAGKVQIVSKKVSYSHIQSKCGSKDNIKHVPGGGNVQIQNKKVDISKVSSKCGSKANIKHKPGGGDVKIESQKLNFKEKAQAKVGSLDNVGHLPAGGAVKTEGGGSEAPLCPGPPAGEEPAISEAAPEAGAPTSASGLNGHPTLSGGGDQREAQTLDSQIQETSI
# Chain of UniProt Q9H8H3 (Q9H8H3 whole entry, looked up): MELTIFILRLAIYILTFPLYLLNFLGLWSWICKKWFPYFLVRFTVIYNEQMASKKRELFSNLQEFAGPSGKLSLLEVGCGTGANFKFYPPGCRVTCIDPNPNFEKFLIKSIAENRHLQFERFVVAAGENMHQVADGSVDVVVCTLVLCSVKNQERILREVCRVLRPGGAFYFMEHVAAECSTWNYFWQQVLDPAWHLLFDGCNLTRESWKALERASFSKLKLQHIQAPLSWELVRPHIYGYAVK
# Chain of UniProt A9UHW6 (A9UHW6 whole entry, looked up): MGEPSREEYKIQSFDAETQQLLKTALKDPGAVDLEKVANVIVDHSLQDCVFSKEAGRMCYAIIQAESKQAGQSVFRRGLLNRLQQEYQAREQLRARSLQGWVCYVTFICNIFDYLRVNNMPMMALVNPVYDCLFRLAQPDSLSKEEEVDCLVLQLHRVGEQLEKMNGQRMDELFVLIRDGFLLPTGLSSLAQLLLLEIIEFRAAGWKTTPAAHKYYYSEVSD
Target,log2 fold change (nilotinib),log2 fold change [1],log2 fold change (dasatinib),log2 fold change [2],log2 fold change [3],log2 fold change (quisinostat),log2 fold change (tipifarnib),log2 fold change [4],log2 fold change [5],log2 fold change [6]
MLXIP (UniProt Q9HAP2),0.09,0.003,-0.068,0.003,0.02,-0.04,0,0.082,-0.01,-0.028
MCMBP (UniProt Q9BTE3),-0.01,-0.008,-0.031,-0.028,0.008,-0.039,0.024,0.039,0.014,-0.033
METTL7A (UniProt Q9H8H3),0.168,0.014,0.198,-0.01,0.096,-0.112,0.03,-0.026,-0.055,-0.068
LBR (UniProt Q14739),-0.026,0.015,-0.04,-0.004,0.003,0.065,-0.03,-0.048,0.006,0.08
KIF2C (UniProt Q99661),0.013,0.009,-0.021,0.002,0.028,-0.068,0.003,0.035,-0.01,-0.005
KIFC1 (UniProt Q9BW19),-0.008,0.003,-0.031,-0.002,0.034,-0.055,0.006,0.001,-0.024,-0.025
MCMBP isoform 2 (UniProt Q9BTE3),0.152,-0.039,0.099,-0.144,-0.099,-0.076,0.066,-0.041,0.082,-0.118
LSS (UniProt P48449),0.042,0.001,0.016,-0.025,0.047,-0.022,-0.065,0.003,0.083,0.092
MED25 isoform 3 (UniProt Q71SY5),0.132,0.026,-0.039,0.097,-0.017,-0.008,-0.024,0.029,-0.013,-0.073
MINDY1 isoform 3 (UniProt Q8N5J2),-0.03,0.154,-0.086,0.271,0.159,-0.006,0.022,-0.072,0.548 (active),0.038
MARK3 (UniProt P27448),0.013,-0.004,-0.186,-0.05,0.014,0.172,-0.072,-0.08,-0.029,-0.06
MAD2L1BP isoform 3 (UniProt Q15013),-0.028,0.108,0.016,-0.007,-0.026,-0.066,0.018,-0.019,0.048,-0.056
LPIN1 isoform 7 (UniProt Q14693),-0.032,0.026,-0.107,0.182,0.028,-0.032,-0.104,0.035,-0.04,0.003
MACROD1 (UniProt Q9BQ69),0.036,-0.099,-0.066,0.021,0.055,-0.083,0.005,0.022,-0.006,-0.024
LDAH isoform 2 (UniProt Q9H6V9),-0.062,0.023,-0.071,-0.003,0.017,-0.022,-0.077,0.037,-0.009,0.307 (active)
MAP4 (UniProt E7EVA0),0.073,0.021,-0.009,0.046,0.057,-0.271 (active),-0.031,0.024,0.016,-0.1
MGAT5 (UniProt Q09328),0.035,0.01,-0.005,0.012,0.002,0.051,-0.02,-0.019,0.022,-0.003
LRRC40 (UniProt Q9H9A6),-0.008,-0.01,-0.012,-0.035,0.017,0.032,-0.032,0.004,0.004,0.029
KIF22 (UniProt Q14807),0.041,-0.021,-0.023,-0.029,-0.055,-0.451 (active),-0.015,0.081,-0.023,-0.171
KIF14 (UniProt Q15058),0.003,0.042,-0.035,0.033,0.007,-0.139,-0.046,0,0.001,-0.024
KIF4B (UniProt Q2VIQ3),-0.016,0.034,-0.013,0.049,0.096,-0.08,-0.009,0.037,0.045,-0.078
MAPK3 (UniProt P27361),0.009,0.272 (active),-0.026,0.141,-0.019,0.016,-0.013,0.022,0.094,-0.003
MIF4GD isoform 3 (UniProt A9UHW6),-0.036,0.031,0.056,-0.015,0.039,-0.04,0.016,0.052,-0.032,-0.007
MAP4K4 isoform 3 (UniProt O95819),-0.108,0.03,-0.103,0.002,0.006,-0.103,0.038,0.27 (active),0.02,-0.032
MAPK14 isoform 2 (UniProt Q16539),0.523,0.041,0.879 (active),0.037,0.033,-0.031,-0.039,-0.035,0.076,-0.018
MARK2 (UniProt E9PC69),0.019,0.034,-0.03,0.012,-0.047,0.031,-0.019,-0.065,0.002,-0.183
MAP4 (UniProt P27816),-0.002,-0.001,0.013,0.016,-0.036,-0.001,0.012,-0.034,-0.011,-0.003
LZTS1 (UniProt Q9Y250),-0.13,0.023,0.056,0.167,-0.266,-1.06 (active),0.087,0.186,-0.02,-0.297
MINK1 (UniProt Q8N4C8),-0.227,-0.206,-0.077,0.199,-0.016,-0.062,0.289,0.782 (active),-0.023,0.02

# Source: the supplement of paper PMC10849652
